The results in this text go back to PubChem BioAssay.

Calls of active or inactive are those of the source.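 Rule for the calls, unless noted: active = fluorescence slope higher than the sample average by over 3 SD (cut at about -0.22 in these data, passing the limit was not always enough); inactive = the rest.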

Assay [1] in a line: inhibitors of TNFa-induced NFkB p65 translocation, primary screen, imaging, HUVEC, MLSMR starter and 10KST1 sets (AID 438;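 active = inhibition above 20% together with a positive visual image hit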;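 note: compound added about 3h40 before a 20 min TNFalpha stimulation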;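 for inhibition: signal is the nuclear over cytoplasmic p65 intensity ratio per well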). The following applies: HUVEC TNFa-induced p65 nuclear translocation; cell count: measured here: nuclei count (cytotoxicity indicator), at 2.08 µM; inhibition: at 2 µM, stronger effect = higher value, 0% TNFa-plus-vehicle, 100% no-TNFa wells.
Assay [2] is described as follows: reduction of polyQ htt aggregates in cells – imaging, exon1htt(103Q)mCFP cells, high-content imaging, primary screen (AID 483;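 active = visual image review flags a hit and inhibition of aggregation exceeds 20%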;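 note: compound exposure lasted 3 days before fixation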;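 for nuclei count: percent of the per-plate median nuclei count of sample wells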). The following applies: exon1htt(103Q)mCFP cell line, aggregate imaging, at 2 µM; inhibition of aggregation: stronger effect = higher value; nuclei count: measured here: cell count, toxicity.
Assay [3] in a line: endothelial E-selectin expression blockers – imaging, HUVEC, immunofluorescence, MLSMR starter and 10KST1 sets, primary screen (AID 487;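 active = visually confirmed hit in the image check and inhibition above 20%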;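 for inhibition: signal is fraction of cell area covered by stained E-selectin grains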;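 for nuclei count: 100% = median nuclei count of all wells on the same plate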). The following applies: HUVEC TNFalpha-induced E-selectin immunofluorescence imaging, at 2 µM; inhibition: stronger effect = higher value; nuclei count: measured here: cell number, toxicity.
The nature of assay [4]: Primary imaging screen for DUSP6 inhibitors that restore phospho-Erk in transfected HeLa cells, chemical complementation (AID 609;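 active = compounds giving at least 50% inhibition in the cell-based MKP-3 phosphatase rescue imaging test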;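 for inhibition: phospho-Erk level distribution per well compared with pooled transfected vehicle control wells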). As to conditions: HeLa MKP-3 transfected, phospho-Erk imaging KS statistic, at 10 µM, cells stimulated with TPA for 15 min.
Assay [5] concerns the target Dual specificity protein phosphatase 6 (Homo sapiens) (UniProt Q16828). Described as above. The following applies: HeLa MKP-3 transfected, phospho-Erk imaging KS statistic; at 10 µM; stronger effect = higher value; cells stimulated with TPA for 15 min.
Assay [6] concerns the target Voltage-gated potassium channel subunit beta-2 (Rattus norvegicus) (UniProt P62483). The assay is described as follows: inhibitors of rat Kvbeta2 reductase activity – biochemical, NADPH fluorescence, primary screen (AID 622).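 Note: slope of raw intensity against log time taken from 70 to 1610 s.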 As to conditions: recombinant KvBeta, 4-cyanobenzaldehyde reduction, at 10 µM, stronger effect = higher value.
For assay [7] the target is unchanged. The assay is described as follows: enhancers of rat Kvbeta2 NADPH turnover – biochemical, NADPH fluorescence, primary screen (AID 623;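 active = NADPH fluorescence slope more negative than the mean of all samples by about 3 SD, 99.7% confidence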;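 note: fluorescence intensity change per second fitted from 20 to 320 s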). As to conditions: Recombinant KvBeta, NADPH fluorescence decrease slope, 10 min; at 10 µM; stronger effect = lower value.
Assay [8] has as its target Alpha-2C adrenergic receptor (Homo sapiens) (UniProt P18825). The assay is described as follows: compounds altering alpha2C-coupled GIRK flux – cell-based, HEK293 alpha2C/GIRK1/2, thallium flux, primary screen (AID 624;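 active = fluorescence slope after compound addition differing from the mean of all screened samples at 99.7% confidence, in either direction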;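 note: slope of fluorescence ratio to pre-addition baseline per second over 15 to 24 s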). As to conditions: thallium flux BTC fluorescence, at 10 µM, actives lie on both sides.
The target of assay [9] is Muscarinic acetylcholine receptor M4 (Homo sapiens) (UniProt P08173). The assay is described as follows: M4-linked GIRK flux change, two-sided – cell-based, HEK293 M4/GIRK, thallium flux, BTC-AM, M4 allosteric agonist project, primary screen (AID 625;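 active = fluorescence slope after compound addition differing from the mean of all tested samples at 99.7% confidence, mostly higher but some lower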;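 note: thallium influx through GIRK channels coupled to M4 in HEK293 cells with BTC-AM dye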). As to conditions: at 10 µM, actives lie on both sides.
Muscarinic acetylcholine receptor M4 (Homo sapiens), sequence (P08173 whole entry, looked up): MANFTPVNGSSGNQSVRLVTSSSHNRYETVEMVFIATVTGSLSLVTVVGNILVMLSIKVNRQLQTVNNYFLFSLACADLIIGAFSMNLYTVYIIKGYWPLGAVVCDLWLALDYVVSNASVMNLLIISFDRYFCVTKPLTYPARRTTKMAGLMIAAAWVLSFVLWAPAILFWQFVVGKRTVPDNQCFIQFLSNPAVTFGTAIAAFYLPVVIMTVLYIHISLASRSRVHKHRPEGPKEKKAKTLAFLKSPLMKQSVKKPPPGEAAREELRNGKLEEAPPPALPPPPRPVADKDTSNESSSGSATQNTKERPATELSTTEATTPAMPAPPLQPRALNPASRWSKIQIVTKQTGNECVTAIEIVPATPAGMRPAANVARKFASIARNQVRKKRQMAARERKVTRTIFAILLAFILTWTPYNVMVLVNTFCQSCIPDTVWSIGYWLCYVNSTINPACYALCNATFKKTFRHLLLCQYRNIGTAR
Assay [10] is described as follows: inhibitors of larval lipid processing in zebrafish, primary screen, whole organism, PED6 fluorescence, gall bladder and intestine (AID 686;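 active = a full or partial loss of lipid-probe fluorescence in the fish gall bladder, intestine or both, judged by eye; inactive = no fluorescence loss, or compound toxic to the fish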;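 note: larvae 5 to 7 days old with five fish per well; signal comes from phospholipase A2 cleavage of quenched PED6 carried via bile; overnight exposure to compound and PED6 before scoring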). The following applies: Zebrafish larvae PED6 lipid processing, fluorescence scoring; screened at 20 µM (by protocol).
Assay [11] in a line: loss of swimming-algae plug formation – whole organism, Chlamydomonas reinhardtii, WT vs cilia-less mutant, absorbance, 96-well, primary screen (AID 463189;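 active = inhibition at or above 50% relative to wild type and mutant plate controls; inactive = inhibition below 50%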;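 note: 0% = wild type cc124 cells in DMSO and 100% = ciliumless bld1 mutant cells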). As to conditions: Chlamydomonas reinhardtii gravitaxis, OD600 absorbance, 2 days; at 10 µM; stronger effect = higher value.
The nature of assay [12]: blockers of RIG-like receptor reporter activation – cell-based, Sendai virus stimulus, luciferase, 10K MLSCN set, TLR/RLR signaling modifier project, primary screen (AID 602276;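 active = inhibition at or above 50% at 10 µM; inactive = inhibition below 50%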;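 note: firefly luciferase from ISG56 promoter only with Renilla not read in this screen; 0% = Sendai virus plus DMSO and 100% = medium plus DMSO without virus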). As to conditions: HEK293 RL24 IRF3 luciferase reporter, at 10 µM, stronger effect = higher value. On the technique in general: Reporter assays use an easily measured gene product as a stand-in for the process of interest.

A short description of assay [13]: TLR3 IRF3 reporter activation blockers – cell-based, poly I:C stimulus, luciferase, 10K MLSCN set, primary screen (AID 602277;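 active = inhibition of the reporter signal at or above 50%; inactive = inhibition below 50%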). The following applies: HEK293-TLR3 RL24 IRF3 luciferase reporter, at 10 µM, stronger effect = higher value.
Where [14] appears, read: measured here: cell density z-score.
Where [15] appears, read: measured here: nuclear c-Myc green intensity z-score.
The mark [16] stands for this setting: measured here: nuclear pErk red intensity z-score, stronger effect = higher value.

Voltage-gated potassium channel subunit beta-2 (Rattus norvegicus), sequence (P62483 whole entry, looked up): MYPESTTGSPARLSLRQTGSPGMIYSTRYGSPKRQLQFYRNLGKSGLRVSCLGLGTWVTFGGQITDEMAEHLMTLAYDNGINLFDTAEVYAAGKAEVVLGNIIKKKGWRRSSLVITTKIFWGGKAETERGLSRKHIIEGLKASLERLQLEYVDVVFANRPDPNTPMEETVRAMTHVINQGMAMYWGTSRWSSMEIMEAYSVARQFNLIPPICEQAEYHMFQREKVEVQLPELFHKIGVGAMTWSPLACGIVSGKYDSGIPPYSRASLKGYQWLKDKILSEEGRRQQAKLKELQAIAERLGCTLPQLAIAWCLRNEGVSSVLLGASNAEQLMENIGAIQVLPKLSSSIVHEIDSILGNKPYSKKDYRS
Alpha-2C adrenergic receptor (Homo sapiens), sequence (P18825 whole entry, looked up): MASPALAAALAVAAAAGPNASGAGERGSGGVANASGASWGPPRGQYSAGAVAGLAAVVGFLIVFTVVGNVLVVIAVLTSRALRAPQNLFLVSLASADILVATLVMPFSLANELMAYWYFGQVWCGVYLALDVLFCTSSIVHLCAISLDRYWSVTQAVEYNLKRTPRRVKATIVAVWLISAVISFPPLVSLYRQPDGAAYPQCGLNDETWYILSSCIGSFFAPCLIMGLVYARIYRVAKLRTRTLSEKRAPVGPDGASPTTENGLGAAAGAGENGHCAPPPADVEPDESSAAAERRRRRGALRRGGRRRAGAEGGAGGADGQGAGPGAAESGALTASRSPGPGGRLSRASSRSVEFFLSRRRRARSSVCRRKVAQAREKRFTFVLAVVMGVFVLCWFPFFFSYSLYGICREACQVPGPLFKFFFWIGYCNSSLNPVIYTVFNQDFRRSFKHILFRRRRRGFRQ
Dual specificity protein phosphatase 6 (Homo sapiens), sequence (Q16828 whole entry, looked up): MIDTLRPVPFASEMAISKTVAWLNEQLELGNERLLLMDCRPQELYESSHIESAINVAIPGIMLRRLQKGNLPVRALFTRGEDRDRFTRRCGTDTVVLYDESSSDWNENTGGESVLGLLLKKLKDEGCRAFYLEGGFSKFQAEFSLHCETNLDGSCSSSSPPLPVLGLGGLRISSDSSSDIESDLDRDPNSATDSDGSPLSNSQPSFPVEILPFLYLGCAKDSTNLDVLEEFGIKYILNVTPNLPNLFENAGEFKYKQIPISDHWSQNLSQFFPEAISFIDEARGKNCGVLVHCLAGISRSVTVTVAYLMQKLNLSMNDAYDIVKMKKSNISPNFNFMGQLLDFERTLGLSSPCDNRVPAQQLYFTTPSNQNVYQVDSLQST

Take `O=C(NCC(F)(F)F)N1CCOCC1`: in [1], the cell count was determined as 663. In addition, the inhibition in assay [1] is 11.2% (inactive); in assay [3], -23.9% (inactive); in assay [5] it was -13.3% (inactive); in assay [11], 33.2% (inactive); in [12], 9.24% (inactive); in assay [13], 15.3% (inactive). For the same molecule, in assay [2], the inhibition of aggregation is 14.7% (inactive). The nuclei count came to 106% in assay [2] and 102% in assay [3]. In addition, the z-score worked out at 0.272 in [4] (setting [14]), 0.0222 in [4] (setting [15]) and 0.9 in assay [4] (setting [16]). Besides, the fluorescence slope was -0.508 (inactive) in assay [6] and 0.00517 (inactive) in assay [9]. Moreover, in assay [7], the NADPH fluorescence slope is -3.8e-05 (inactive). The slope in assay [8] is 0.0049 (inactive). In [10], the outcome was inactive.
As to `CCOC(=O)C1CCN(C(C)=C2C(=O)c3ccccc3C2=O)CC1`, in assay [1], the cell count was found to be 476. The inhibition is -0.3% (inactive) in assay [1]; -21.4% (inactive) in assay [3]; 7.73% (inactive) in assay [5]; 25.7% (inactive) in [11]; 6.04% (inactive) in assay [12]; 16.6% (inactive) in [13]. Besides, in assay [2], the inhibition of aggregation was -15.9% (inactive). Further, the values for the nuclei count in assay [2] and in assay [3] were 104% and 95.3%, respectively. Besides, the z-score was -0.165 in assay [4] (setting [14]), 0.853 in assay [4] (setting [15]) and 0.114 in assay [4] (setting [16]). The results for the fluorescence slope in [6] and in assay [9] were -0.418 (inactive) and 0.0035 (inactive), respectively. In addition, the NADPH fluorescence slope in [7] was -3.2e-05 (inactive). Moreover, the slope in [8] is 0.00587 (inactive). The molecule was classed as inactive in assay [10].
As to `CCc1cc(=O)oc2c(CN3CCN(C)CC3)c(O)c(Cl)cc12`, the cell count in [1] was found to be 430. The inhibition in assay [1] was 3.2% (inactive); in [3], -40.7% (inactive); in assay [5] it was 26.3% (inactive); in [11], 13.3% (inactive); in assay [12] it was 16.8% (inactive); in assay [13], 22.6% (inactive). Also, the inhibition of aggregation in assay [2] was 27.8% (inactive). For the same molecule, the nuclei count in assay [2] is 85.9%; in assay [3] it was 101%. For the same molecule, the z-score in assay [4] (setting [14]) is 1.84; in assay [4] (setting [15]), 0.822; in [4] (setting [16]), -1.78. In addition, in assay [6], the fluorescence slope was -0.266 (inactive). Further, the NADPH fluorescence slope in assay [7] was -4.4e-05 (inactive). Also, the slope in assay [8] was 0.00532 (inactive).
Turning to `COC(=O)/C=c1/s/c(=C(/C#N)C(=O)N2CCOCC2)n(-c2ccccc2)c1=O`, the cell count in assay [1] is 611. The inhibition in [1] is 1.5% (inactive); in [3] it was 7.3% (inactive); in assay [5], 1.63% (inactive); in assay [11], 21% (inactive); in assay [12], 15.2% (inactive); in [13], 17.7% (inactive). Besides, the inhibition of aggregation in assay [2] was -12.2% (inactive). Moreover, the figures for the nuclei count in assay [2] and in assay [3] were 98.4% and 119%, respectively. The z-score in assay [4] (setting [14]) was 0.31; in assay [4] (setting [15]) it was -0.164; in assay [4] (setting [16]) it was -0.787. The fluorescence slope in [6] is -0.479 (inactive); in [9], 0.00508 (inactive). Also, the NADPH fluorescence slope in [7] is -5e-05 (inactive). For the same molecule, the slope in [8] was 0.0052 (inactive). The molecule was classed as inactive in assay [10].
For `COc1ccc(/C(O)=C2\C(=O)C(=O)N(c3cc(C)on3)C2c2ccccc2OC)cc1` (stereo not drawn), the cell count in assay [1] was determined as 515. For the same molecule, the inhibition in assay [1] was -2.7% (inactive); in [3], -21.7% (inactive); in assay [5], 19.4% (inactive); in [11], -3.34% (inactive); in assay [12] it was 8.52% (inactive); in [13], -5.11% (inactive). For the same molecule, the inhibition of aggregation in assay [2] is -8.1% (inactive). The nuclei count is 103% in assay [2] and 101% in assay [3]. For the same molecule, the z-score in [4] (setting [14]) was 1.8; in [4] (setting [15]), 0.145; in assay [4] (setting [16]), -0.473. Besides, the values for the fluorescence slope in [6] and in assay [9] were -0.469 (inactive) and 0.0068 (inactive), respectively. Further, in [7], the NADPH fluorescence slope was -6.5e-05 (inactive). The slope in assay [8] is 0.00564 (inactive). Besides, the molecule was classed as inactive in assay [10].

As a reminder, the inhibition is the drop in the measured response relative to a control, in per cent.
